Here are results for 51 molecules from ChEMBL document CHEMBL3988442, “University of Dundee, Small-Polar-MMV Screening Library” (2021).

Test [1] addresses T1, Aspartate--tRNA(Asp/Asn) ligase (Mycobacterium tuberculosis (strain ATCC 25618 / H37Rv)) (UniProt P9WFW3).
T1 sequence (whole entry): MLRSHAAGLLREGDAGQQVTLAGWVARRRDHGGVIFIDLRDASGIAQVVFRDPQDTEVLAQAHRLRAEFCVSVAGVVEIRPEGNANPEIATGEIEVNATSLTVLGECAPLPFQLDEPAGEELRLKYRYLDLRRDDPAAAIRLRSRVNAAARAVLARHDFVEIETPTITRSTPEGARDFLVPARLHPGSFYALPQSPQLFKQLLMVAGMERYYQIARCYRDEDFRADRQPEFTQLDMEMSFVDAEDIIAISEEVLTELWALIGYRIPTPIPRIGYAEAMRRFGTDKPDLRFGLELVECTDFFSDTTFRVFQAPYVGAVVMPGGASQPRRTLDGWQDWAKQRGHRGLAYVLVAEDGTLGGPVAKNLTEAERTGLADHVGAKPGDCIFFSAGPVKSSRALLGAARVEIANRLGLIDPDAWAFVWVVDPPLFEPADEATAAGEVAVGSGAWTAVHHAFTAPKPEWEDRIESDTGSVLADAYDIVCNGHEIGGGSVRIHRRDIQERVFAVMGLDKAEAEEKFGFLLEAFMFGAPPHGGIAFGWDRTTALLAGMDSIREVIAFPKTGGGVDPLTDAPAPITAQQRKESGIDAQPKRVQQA
Description: Assay for Asp RNA synthetase-1 from Mycobacterium tuberculosis. It is filed as functional. Further details: scale not given: direction of the effect not stated beside the values. As to conditions: 30 µM.

For test [2], the target named is Shiga toxin 2 (Escherichia coli O157:H7) (UniProt P09385+P09386). Description: E. coli 0.157:H7 Shiga Toxin SOP - stx2 screening assay. Type of test: functional. Particulars: 30 µM. Further details: scale not given: direction of the effect not stated beside the values.

For the molecule `O=C(CN1CCC(N2CCNC2=O)CC1)NCC(F)(F)F`, the Percent Effect in test [1] is -5.14%; in test [2] it was -3.06%.
The like results for `Cc1noc(C)c1C(=O)N1C[C@H]2CCC[C@@]2(COc2ccccn2)C1` were, in that order, 4.65% and 2.11%.
On the same counts, the results for `O=C(c1cscn1)N1CCC[C@]2(C[C@H](OCC3CC3)CO2)C1` are 3.34% and -17.4%.
The like results for `CC(C)n1c(C2CCCN(CCS(C)(=O)=O)C2)nc2ccccc21` (configuration not stated) were, in that order, 0.943% and 17.6%.
With `CC(=O)Nc1nc(CN2CCOC(Cn3cc(C)cn3)C2)cs1` (configuration not stated), the results for the Percent Effect in test [1] and in test [2] were -1.93% and 16.6%, respectively.
On the same counts, the results for `Cc1ccccc1CS(=O)(=O)CC(=O)NC1CCCCNC1=O` (configuration not stated) are -3.58% and -14.7%.
The like results for `O=C1[C@H]2CN(CC3CC3)C[C@H]2CN1Cc1cccc(F)c1` were, in that order, 1.33% and -1.04%.
The like results for `CNc1cc(C)nc(C2CN(Cc3ccc(C)nc3)CCO2)c1` (configuration not stated) were, in that order, 0.61% and 3.79%.
Consider `COc1ccc(CN2C[C@@H](OCc3ccccn3)[C@H]3COC[C@H]32)cc1`, for which the Percent Effect in test [1] was found to be 3.47%; in test [2], 12.7%.
Turning to `CCc1n[nH]c(C2CN(C(=O)c3cnc(C)s3)CCO2)n1` (configuration not stated), the Percent Effect in test [1] was -6%; in test [2], -8.48%.
On the same counts, the results for `CCc1nc(COc2ccc(OCc3cnn(C)c3)cc2)no1` are 0.524% and -31%.
The like results for `CCc1noc(C2CCCCN2C(=O)c2nnc3ccccc3n2)n1` (configuration not stated) were, in that order, 1.83% and -8.75%.
On the same counts, the results for `O=C(c1ccncn1)N1CCO[C@H]2[C@@H](OCc3cccnc3)CC[C@@H]21` are 5.42% and -37.5%.
Regarding `Cc1ncsc1C(=O)N1CCCC(c2noc(C(C)C)n2)C1` (configuration not stated), the results for the Percent Effect in test [1] and in test [2] were -6.6% and -6.13%, respectively.
The like results for `CC(C)C(=O)NCCNc1nccc(-c2cc(C(=O)O)ccn2)n1` were, in that order, 0.977% and -4.31%.
On the same counts, the results for `CCn1cc(NC(=O)C2CCN(Cc3noc(C(C)C)n3)CC2)cn1` are 1.21% and -21.2%.
The like results for `Cc1cc(C)n(C2CCCN(C(=O)c3cnc4onc(C)c4c3)C2)n1` (configuration not stated) were, in that order, -0.75% and 15.8%.
For `COc1ccccc1Oc1ncccc1CNC(=O)[C@@H](C)NC(C)=O`, the Percent Effect in test [1] is 0.362%; in test [2], -19.5%.
As to `c1ccc(CC2CCN(Cc3ccnc(-c4cccnc4)n3)CC2)cc1`, the values for the Percent Effect in test [1] and in test [2] were 0.908% and -6.53%, respectively.
On the same counts, the results for `Cn1cc(C(=O)CC2CCCN2C(=O)c2cncc3ccccc23)cn1` (configuration not stated) are -4.82% and -3.94%.
On the same counts, the results for `Cc1noc2ncc(C(=O)N(CC3CCOC3)C3CC3)cc12` (configuration not stated) are 2.12% and 24.4%.
The like results for `Cc1ccc(CNC(=O)Nc2nnc(C)s2)cn1` were, in that order, 4.24% and -6.66%.
Regarding `CCc1nc(CN2CCCN(C(=O)c3c(C)noc3C)CC2)cs1`, the Percent Effect is 1.9% in test [1] and -25.2% in test [2].
As to `Cc1cc(NC(=O)CN2CCCC2c2noc(C(C)C)n2)n(C)n1` (configuration not stated), the figures for the Percent Effect in test [1] and in test [2] were -2.48% and 5.27%, respectively.
On the same counts, the results for `CN(C)CCN1C(=O)CCC12CCN(C(=O)c1cccnc1)CC2` are -0.637% and -8.32%.
The like results for `c1ncn(CC2CCCCN2Cc2noc(C3CC3)n2)n1` (configuration not stated) were, in that order, 3.28% and 26%.
Take `Cc1ccc(CN(C)C(=O)CN2CCCC2Cn2cccn2)o1` (configuration not stated): the Percent Effect in test [1] was -1.15%; in test [2], -15.7%.
The like results for `Cc1n[nH]c(C)c1NC(=O)CN1CCCC(CNC(=O)C(C)(C)C)C1` (configuration not stated) were, in that order, -4.35% and 19.6%.
On the same counts, the results for `Cc1cc2ccccc2n1CCC(=O)NCc1ncc[nH]1` are -0.164% and 4.66%.
On the same counts, the results for `Nc1nc(CN2CCOC(Cn3cncn3)C2)nc2ccccc12` (configuration not stated) are -1.84% and 5.62%.
Consider `CN(C)S(=O)(=O)N1CCC(Oc2ccc(C#N)cn2)CC1`, for which the figures for the Percent Effect in test [1] and in test [2] were 5.76% and -4.88%, respectively.
The like results for `COc1ccc(Cl)cc1C(=O)N1CCCC(n2nc(C)nc2C)C1` (configuration not stated) were, in that order, -5.94% and 7.05%.
On the same counts, the results for `CCc1ncncc1C(=O)N1CCOC(c2nc(C)n[nH]2)C1` (configuration not stated) are -4.06% and 0.443%.
Turning to `CC(=O)Nc1nc(CN2CCCC2Cn2cc(C)cn2)cs1` (configuration not stated), the Percent Effect in test [1] was -2.91%; in test [2] it was -25.9%.
The like results for `CCN(Cc1nc2c(cnn2C)c(=O)[nH]1)Cc1cccs1` were, in that order, -1.27% and 5.32%.
On the same counts, the results for `CC1Cc2ccccc2N1Cc1occc1C(=O)OCC(N)=O` (configuration not stated) are -3.97% and -1.38%.
The like results for `COc1ccc(CNC(=O)N(Cc2ccc(F)cc2F)C2CC2)cn1` were, in that order, -9.17% and -13%.
For `CC(=O)N1CCC(c2cncc(Oc3ccccc3)n2)CC1`, the values for the Percent Effect in test [1] and in test [2] were 0.485% and 3.32%, respectively.
On the same counts, the results for `Cc1nn(C)c(N(C)C)c1CNCc1cccc(CN(C)C(C)C)c1` are 2.27% and 5.42%.
On the same counts, the results for `CNC(=O)NC(=O)CN1CCC(c2cccc(F)c2)C1` (configuration not stated) are -0.433% and 19.2%.
On the same counts, the results for `O=C(c1ccco1)N1CCOCC2(C1)CN(c1ccccc1)C(=O)CO2` (configuration not stated) are 8.44% and 2.61%.
As for `Cc1ncnc2c1CCN(Cc1ccccn1)CC2`, the figures for the Percent Effect in test [1] and in test [2] were 1.8% and -19.4%, respectively.
On the same counts, the results for `Cc1nc(CCNC(=O)NCc2ccc(N(C)C)nc2)cs1` are -1.75% and 6.63%.
The like results for `Cc1nnc(N2CCC(CS(N)(=O)=O)CC2)c(C#N)c1C` were, in that order, 6.31% and 21.6%.
`Cc1cc(C(=O)N2CCCCC2c2nc(C)cs2)[nH]n1` (configuration not stated): the values for the Percent Effect in test [1] and in test [2] were -5.22% and -15.7%, respectively.
On the same counts, the results for `Cc1nc(C2CCCN(C(=O)c3scnc3C)C2)no1` (configuration not stated) are 1.59% and 5.86%.
The like results for `N#CC1CCCN(c2nc(-c3ccccc3)nc3c2CCNCC3)C1` (configuration not stated) were, in that order, 0.524% and -18.1%.
The like results for `Cc1ccc(C(=O)N2CCC(Oc3ccc(F)cc3F)CC2)c(=O)[nH]1` were, in that order, -4.97% and 30.4%.
Consider `CCCC(C)C(=O)NCc1cn2cc(Br)ccc2n1` (configuration not stated), for which the results for the Percent Effect in test [1] and in test [2] were 1.41% and -63.8%, respectively.
For the molecule `NS(=O)(=O)N1CCc2ccc(NC(=O)Cc3ccc(F)cc3)cc21`, the values for the Percent Effect in test [1] and in test [2] were -5.84% and -15%, respectively.
The like results for `O=C(Cc1ccc2c(c1)OCO2)N1CCCN(c2ccccc2)CC1` were, in that order, 3.17% and 3.72%.
